A number with no mark means an inactive call. For part of these data: Results with a measured potency or affinity are listed apart. Calls of active or inactive are those of the source. Unless noted, how the calls were made is not given here.
Key:
[1] = antimalarial activity against Dd2 strain (AID 2302;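 active means growth inhibition above 50% at the single 2 µM test dose, taken to imply half-maximal potency below 2 µM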;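 further: 0% = DMSO untreated growth and 100% = chloroquine plus artemisinin killed control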); settings: P. falciparum Dd2 in RBCs, LDH growth readout, 72 h; at 2 µM; active compounds read high
[2] = HepG2 cytotoxicity, primary screen, cytotoxicity control for P. falciparum antimalarial project, cell-based, ATP luminescence (AID 2303;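 active means inhibition above 50%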;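 further: 0% = DMSO wells and 100% = digitonin-killed cells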); settings: HepG2 viability, 24-48 h, at 10 µM, active compounds read high
[3] = molecular target: L-lactate dehydrogenase (Plasmodium falciparum (isolate CDC / Honduras)) (UniProt Q27743); experiment: PfLDH activity inhibition – cell lysate, 3D7 strain, counter-screen for P. falciparum growth inhibition project (AID 2304);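 further: 0% = vehicle and 100% = reference inhibitor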; settings: P. falciparum 3D7 crude extract, LDH APAD/NBT absorbance; at 2 µM; active compounds read high
L-lactate dehydrogenase (Plasmodium falciparum (isolate CDC / Honduras)), sequence (Q27743 whole entry, looked up): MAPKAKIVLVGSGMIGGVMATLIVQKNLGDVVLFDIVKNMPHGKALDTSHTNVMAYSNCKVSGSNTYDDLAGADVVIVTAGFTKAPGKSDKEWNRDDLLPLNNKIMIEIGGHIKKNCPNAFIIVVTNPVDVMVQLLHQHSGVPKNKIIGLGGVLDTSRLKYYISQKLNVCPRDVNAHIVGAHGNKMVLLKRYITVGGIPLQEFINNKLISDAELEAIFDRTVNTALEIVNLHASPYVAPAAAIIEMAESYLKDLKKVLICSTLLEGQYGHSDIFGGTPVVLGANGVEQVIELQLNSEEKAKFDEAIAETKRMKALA

[4] = inhibition of 3D7 malaria parasite growth – strain 3D7 (AID 2306);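 further: 0% = DMSO wells and 100% = chloroquine plus artemisinin control wells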; settings: P. falciparum 3D7 erythrocytic growth, LDH absorbance, 72 h; at 2 µM; active compounds read high
[5] = molecular target: Calcium-dependent protein kinase 1 (Plasmodium falciparum (isolate 3D7)) (UniProt P62344); experiment: PfCDPK1 kinase inhibitors, biochemical, TCAMS library (AID 1159585; cut-off not given, nearly all actives have IC50 up to about 0.98 µM;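 further: inhibitors leave more ATP so luminescence rises with inhibition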); settings: recombinant PfCDPK1, Kinase-Glo ATP depletion luminescence
Calcium-dependent protein kinase 1 (Plasmodium falciparum (isolate 3D7)), sequence (P62344 whole entry, looked up): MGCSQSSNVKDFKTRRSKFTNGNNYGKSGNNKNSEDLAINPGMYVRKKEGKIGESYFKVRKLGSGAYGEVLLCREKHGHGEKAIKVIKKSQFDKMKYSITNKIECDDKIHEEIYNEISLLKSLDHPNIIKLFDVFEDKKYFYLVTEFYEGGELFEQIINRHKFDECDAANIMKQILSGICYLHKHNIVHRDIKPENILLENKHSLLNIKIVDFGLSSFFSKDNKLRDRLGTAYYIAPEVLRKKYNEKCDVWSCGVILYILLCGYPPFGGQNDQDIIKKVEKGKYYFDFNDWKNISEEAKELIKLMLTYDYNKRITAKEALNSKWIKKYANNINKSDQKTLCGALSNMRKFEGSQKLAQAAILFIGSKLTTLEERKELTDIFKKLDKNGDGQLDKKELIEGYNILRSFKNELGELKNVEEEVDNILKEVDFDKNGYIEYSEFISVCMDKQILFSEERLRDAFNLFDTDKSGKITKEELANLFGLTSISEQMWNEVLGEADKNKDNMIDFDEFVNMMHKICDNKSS

[6] = molecular target: Plasmodium falciparum protein kinase 6 (PK6, PF3D7_1337100) (UniProt Q8IDW1); experiment: PfPK6 kinase inhibitors, biochemical, TCAMS library (AID 1159586); settings: recombinant PfPK6, Kinase-Glo ATP depletion luminescence
Plasmodium falciparum protein kinase 6 (PK6, PF3D7_1337100), sequence (Q8IDW1 1-305): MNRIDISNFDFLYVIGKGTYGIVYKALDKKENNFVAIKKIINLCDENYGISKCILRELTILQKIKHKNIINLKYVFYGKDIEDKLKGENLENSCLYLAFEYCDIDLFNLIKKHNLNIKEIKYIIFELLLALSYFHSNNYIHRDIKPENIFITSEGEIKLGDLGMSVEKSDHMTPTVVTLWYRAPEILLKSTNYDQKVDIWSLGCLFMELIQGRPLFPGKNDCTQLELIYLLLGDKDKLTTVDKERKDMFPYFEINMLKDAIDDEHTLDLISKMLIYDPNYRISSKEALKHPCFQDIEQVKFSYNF

[7] = molecular target: Protein kinase 7 (PK7), Plasmodium falciparum 3D7 (PF3D7_0213400) (UniProt Q7YTF7); experiment: inhibition of Plasmodium PK7 catalytic activity – biochemical, TCAMS antimalarial set, Kinase-Glo luminescence (AID 1159587); settings: recombinant PfPK7, Kinase-Glo ATP depletion luminescence
Protein kinase 7 (PK7), Plasmodium falciparum 3D7 (PF3D7_0213400), sequence (Q7YTF7 1-343): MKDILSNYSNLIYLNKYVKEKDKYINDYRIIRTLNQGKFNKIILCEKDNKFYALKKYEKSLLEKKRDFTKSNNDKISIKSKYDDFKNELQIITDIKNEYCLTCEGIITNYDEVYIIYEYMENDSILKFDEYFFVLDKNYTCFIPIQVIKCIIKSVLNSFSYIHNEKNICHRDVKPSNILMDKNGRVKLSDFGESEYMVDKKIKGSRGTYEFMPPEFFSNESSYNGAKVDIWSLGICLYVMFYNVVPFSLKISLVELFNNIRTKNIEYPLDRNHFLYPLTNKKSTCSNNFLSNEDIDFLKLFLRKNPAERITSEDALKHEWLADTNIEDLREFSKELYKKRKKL

[8] = molecular target: Calcium-dependent protein kinase 4 (Plasmodium falciparum (isolate 3D7)) (UniProt Q8IBS5); experiment: PfCDPK4 kinase inhibitors, biochemical, TCAMS library (AID 1159588; cut-off not given, nearly all actives have IC50 up to about 0.91 µM); settings: recombinant PfCDPK4, Kinase-Glo ATP depletion luminescence
Calcium-dependent protein kinase 4 (Plasmodium falciparum (isolate 3D7)), sequence (Q8IBS5 whole entry, looked up): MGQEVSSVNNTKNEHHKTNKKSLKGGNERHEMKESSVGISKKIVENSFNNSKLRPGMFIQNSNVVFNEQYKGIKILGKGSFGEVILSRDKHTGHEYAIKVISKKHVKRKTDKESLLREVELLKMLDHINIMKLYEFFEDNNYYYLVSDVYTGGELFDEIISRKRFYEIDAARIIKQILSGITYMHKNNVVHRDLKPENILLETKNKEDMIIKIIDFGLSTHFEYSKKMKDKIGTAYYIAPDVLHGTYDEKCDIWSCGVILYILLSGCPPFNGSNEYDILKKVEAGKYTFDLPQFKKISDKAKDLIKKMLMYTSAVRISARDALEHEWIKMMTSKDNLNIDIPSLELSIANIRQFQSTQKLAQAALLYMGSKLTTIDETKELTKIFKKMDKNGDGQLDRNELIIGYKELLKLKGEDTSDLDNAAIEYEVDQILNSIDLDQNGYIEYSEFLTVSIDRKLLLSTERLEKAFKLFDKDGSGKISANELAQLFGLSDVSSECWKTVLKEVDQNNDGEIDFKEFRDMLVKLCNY

SMILES	growth inhibition [1]	inhibition [2]	inhibition [3] [%]	growth inhibition [4]	outcome [5]	outcome [6]	outcome [7]	outcome [8]
COCCOc1cc(C)c(C2CCN(CCCCNC(=O)c3ccc(NC(=O)c4ccc(Cl)cc4)cc3)CC2)cc1C	30%	15%	-2	88% (active)	inactive	inactive	inactive	inactive
CCOCCCn1c(=N)c(C(=O)NC(C)c2ccccc2)cc2c(=O)n3cccc(C)c3nc21 (stereo unspecified)	31%	24%	-4	95% (active)	inactive	inactive	inactive	inactive
CC(C)CCNC(=O)c1cnc2c(O)cccc2c1Nc1cccc(NC(=O)c2ccc(F)cc2)c1	43%	51% (active)	-1	93% (active)	inactive	inactive	inactive	inactive
O=C(Nc1ccc2c(c1)CCC2)c1cnc(N2CCN(c3ccncc3)CC2)c(Cl)c1	48%	33%	2	100% (active)	inactive	inactive	inactive	inactive
CN1CCN(c2cc3c(cc2Br)CCN3C(=O)Nc2ccc(-c3cnc4ccccc4c3)cc2)CC1	79% (active)	100% (active)	3	99% (active)	inactive	inactive	inactive	inactive
COc1ccc(Nc2nc(NCc3ccco3)c3ccccc3n2)cc1	76% (active)	38%	-4	99% (active)	inactive	inactive	inactive	inactive
COc1ccc(C(=O)N2CCc3cc4nccc(N5CCN6CCC[C@H]6C5)c4cc32)cc1	50% (active)	1%	-12	98% (active)	inactive	inactive	inactive	inactive
Clc1ccc2nnc(-c3c(Cl)cccc3Cl)n2n1	60% (active)	29%	-3	96% (active)	inactive	inactive	inactive	inactive
NC1=NC(CCc2ccccc2)N(c2ccccc2)C(N)=N1 (stereo unspecified)	15%	1%	-9	94% (active)	inactive	inactive	inactive	inactive
CN1CCN(CC(=O)Nc2ccc(-c3ccc(-c4nc5ccccc5[nH]4)s3)cc2)CC1	49%	12%	-1	101% (active)	inactive	inactive	inactive	inactive
COc1cccc(C(=O)NCc2n[nH]c(=S)n2-c2ccc(Cl)c(Cl)c2)c1	100% (active)	-1%	5	102% (active)	inactive	inactive	inactive	inactive
COc1ccc(Nc2nc(N)c3cc(OC)c(OC)cc3n2)cc1OC	5%	-4%	-7	99% (active)	inactive	inactive	inactive	inactive
CCC1CN(S(=O)(=O)c2ccc3c(c2)NC(=O)CC(=O)N3)c2cc(Cl)ccc2O1 (stereo unspecified)	65% (active)	-9%	-5	99% (active)	inactive	inactive	inactive	inactive
CCCCOc1ccc(N2C(N)=NC(N)=NC2(C)C)cc1	3%	16%	6	97% (active)	inactive	inactive	inactive	inactive
O=C1CCCN1CCCNCc1ccc(-c2ccc(-c3nc4ccc(C(F)(F)F)cc4[nH]3)cc2)cc1	98% (active)	10%	-5	101% (active)	inactive	inactive	inactive	inactive
COc1ccc(CNc2nc(Nc3cccc(C#N)c3)nc(Nc3cccc(C#N)c3)n2)cc1Cl	83% (active)	-4%	4	101% (active)	inactive	inactive	inactive	inactive
COc1ccc2nc(Nc3nc4ccncc4[nH]3)sc2c1	26%	8%	0	88% (active)	inactive	inactive	inactive	inactive
CN(CCC(O)c1ccc(Cl)c(Cl)c1)C[C@H]1C[C@@H]1C(=O)c1ccccc1 (stereo partly specified)	96% (active)	11%	-3	98% (active)	inactive	inactive	inactive	inactive
Cc1cc(CNCC2CCC(CNCCCc3ccccc3)CC2)ccc1O (stereo unspecified)	0%	25%	7	101% (active)	inactive	inactive	inactive	inactive
Cc1cccc(Nc2nc(C)cc(N3CCCN(CC4CCCCC4)CC3)n2)c1	21%	20%	-2	83% (active)	inactive	inactive	inactive	inactive
COc1ccccc1Nc1nc(C)cc(NCc2ccc(-n3ccnc3)cc2)n1	10%	5%	-2	90% (active)	inactive	inactive	inactive	inactive

SMILES	growth inhibition [1]	inhibition [2]	inhibition [3] [%]	growth inhibition [4]	outcome [5]	outcome [6]	outcome [7]	outcome [8]
COc1ccc(CNC(=O)c2cnc3c(O)cccc3c2Nc2cccc(NC(=O)c3ccc(-c4ccccc4)cc3)c2)cc1	83% (active)	42%	6	90% (active)	inactive	inactive	inactive	inactive
NC(N)=NCCN(Cc1ccccc1)c1ccccc1	98% (active)	8%	3	100% (active)	inactive	inactive	inactive	inactive
COc1ccc(N2C(N)=NC(N)=NC2(C)C)cc1OC	-4%	13%	-2	95% (active)	inactive	inactive	inactive	inactive
CN(C)CCCNc1ncnc2c1[nH]c1ccc(F)cc12	-1%	14%	1	100% (active)	inactive	inactive	inactive	inactive
c1cc(CNc2ncc(-c3ccsc3)c(-c3nccs3)n2)ccn1	81% (active)	18%	-7	89% (active)	inactive	inactive	inactive	inactive
N#Cc1cccc(-c2cccc(C(=O)NC3CCC(CCN4CCc5ccc(C#N)cc5CC4)CC3)c2)c1 (stereo unspecified)	57% (active)	31%	-6	99% (active)	inactive	inactive	inactive	inactive
CC(C)CNCc1cccc(-c2cccc(CN(CCN(C)C)C(=O)Nc3ccccc3)c2)c1	62% (active)	34%	4	99% (active)	inactive	inactive	inactive	inactive
O=[N+]([O-])c1ccc2c(-c3ccccc3)c(-c3ccccc3)n(O)c2c1	11%	8%	-3	97% (active)	inactive	inactive	inactive	inactive
COc1ccc2nccc(NN=Cc3ccccc3F)c2c1	98% (active)	23%	-2	103% (active)	inactive	inactive	inactive	inactive
CC1(C)N=C(N)N=C(N)N1OCCCCOc1ccc(Cl)cc1C1CCCCC1	97% (active)	56% (active)	2	93% (active)	inactive	inactive	inactive	inactive
CCCc1cc(Cc2cnc(N)nc2N)cc(OCCCCCC(=O)O)c1OC	2%	8%	4	95% (active)	inactive	inactive	inactive	inactive
O=C(Nc1cccc(-c2cccc(-c3nc4ccc(F)cc4[nH]3)c2)c1)c1cnc[nH]1	87% (active)	13%	-1	100% (active)	inactive	inactive	inactive	inactive
CC(=O)Nc1ncc(C(=O)Nc2cccc(-c3ccc(-c4nc5c(C)cccc5[nH]4)cc3)c2)s1	78% (active)	69% (active)	3	101% (active)	inactive	inactive	inactive	inactive
CC1(C)N=C(N)N=C(N)N1CCc1ccccc1	-1%	50% (active)	-4	93% (active)	inactive	inactive	inactive	inactive
Cc1cccc2[nH]c(-c3ccc(-c4cccc(NC(=O)Nc5ccc6c(c5)OCO6)c4)cc3)nc12	39%	28%	-8	100% (active)	inactive	inactive	inactive	inactive
CNCCNCc1ccc(-c2ccc(-c3nc4ccc(F)cc4[nH]3)s2)cc1	55% (active)	22%	2	99% (active)	inactive	inactive	inactive	inactive
Cn1nc(-c2cccc(CN[C@@H]3CCc4ccc(O)cc43)c2)c2cnc(NC3CCCC3)nc21	76% (active)	6%	-2	100% (active)	inactive	inactive	inactive	inactive
Cc1ccc(C2CC(c3cccs3)=NN2C(=O)c2ccc(Br)o2)cc1 (stereo unspecified)	69% (active)	11%	0	99% (active)	inactive	inactive	inactive	inactive
COc1ccc2nccc(N3CCC(CCNCc4cc5c(cn4)OCCO5)CC3)c2n1	101% (active)	18%	7	100% (active)	inactive	inactive	inactive	inactive
CCOC(=O)c1cc(Cl)cc(Cl)c1OCCCON1C(N)=NC(N)=NC1(C)C	97% (active)	70% (active)	-6	93% (active)	inactive	inactive	inactive	inactive
O=C(Nc1cc(C(F)(F)F)cc(C(F)(F)F)c1)Nc1cc(C(F)(F)F)cc(C(F)(F)F)c1	101% (active)	5%	-7	97% (active)	inactive	inactive	inactive	inactive
